Screen size: about 290,000 compounds; about 27,000 (9.3%) were called active. Cut-off read from the data, not from the text of the source: active = inhibition mostly above about 28% (no sharp cut-off); inactive = mostly below about 43%. This excerpt belongs to a sample that is enriched for actives.
experiment: A qHTS for Small Molecule Inhibitors of Shiga Toxin; details: Vero cells, Shiga toxin protein synthesis inhibition reporter; at 38.7 µM, hits give high values; note: 0% is about no effect

| Structure (SMILES) | inhibition |
| --- | --- |
| CS(=O)(=O)c1sc2nc(-c3ccccc3)cc(-c3ccccc3)c2c1N | -3.26% (inactive) |
| COc1cccc(C2CC(c3ccccc3)=NN2S(=O)(=O)c2ccccc2)c1OC (stereo unspecified) | -3.39% (inactive) |
| O=C(Cn1cc(C(=O)C2CC2)c2ccccc21)Nc1ccccc1Cl | -2.68% (inactive) |
| COc1ccc(CCNC(=O)c2cnc(Cl)c(Cl)c2)cc1 | -1.83% (inactive) |
| COc1ccc(-c2cc(C(=O)NCCCN3CCOCC3)no2)cc1 | 20% (inactive) |
| COc1cc(/C=C(\C#N)c2nc3ccccc3[nH]2)ccc1O | 55.7% (active) |
| Cc1nn(C)c(C(=O)NNC(=S)NC2CCCCC2)c1Cl | 14.6% (inactive) |
| COc1ccc(-c2ocnc2C(=O)Nc2ccc3c(c2)CCC3)cc1 | -10.8% (inactive) |
| COc1ccc(Nc2ncc(F)c(N3CCOCC3)n2)cc1 | 68.5% (active) |
| COc1ccc(N2CCN(C(=O)CSc3ncnc4c3cnn4-c3ccc(OC)cc3)CC2)cc1 | -9.91% (inactive) |
| C/C(=N\Nc1ccc(S(N)(=O)=O)cc1[N+](=O)[O-])c1cccs1 | 2.64% (inactive) |
| CCOC(=O)Cc1csc(NC(NC(=O)OCC)(C(F)(F)F)C(F)(F)F)n1 | -12.7% (inactive) |
| O=C(c1ccc(OC2CCN(C/C=C/c3ccc(F)cc3)CC2)cc1)N1CCCCC1 | -5.42% (inactive) |
| COc1cc(/C=N/O)ccc1OCc1ccc([N+](=O)[O-])cc1 | 82.1% (active) |
| Cc1cccc(-n2c(O)c(C=NC34CN5CN(CN(C5)C3)C4)c(=O)[nH]c2=O)c1 | 19.9% (inactive) |
| CCSc1ncc(Cl)c(C(=O)Nc2cc(C)ccc2C)n1 | -1.29% (inactive) |
| O=C(C1CCCN(S(=O)(=O)c2ccc([N+](=O)[O-])cc2)C1)N1CCCCC1 (stereo unspecified) | 2.21% (inactive) |
| CCOC(=O)Cc1ncccc1C(=O)Nc1ccc(OC)cc1 | 6.55% (inactive) |

| Structure (SMILES) | inhibition |
| --- | --- |
| CN(C)c1ccnc2sc(C(=O)c3ccccc3)c(N)c12 | 25.4% (active) |
| C=CCc1cc(C)ccc1OCCCn1ccnc1 | -4.77% (inactive) |
| Nc1nnnn1/N=C/c1cccc(Br)c1 | 18.9% (inactive) |
| O=S(=O)(Cc1nnnn1-c1ccccc1)c1ccccc1 | -12.2% (inactive) |
| O=C(NC1CCCCC1)c1cc(C2CC2)on1 | 108% (active) |
| Cc1ccc(NC(=O)c2cccnc2C(=O)Nc2ccc(C)cc2)cc1 | 20.9% (inactive) |
| O=C(NCc1cn2ccsc2n1)Nc1ccc(Cl)cc1 | -6.11% (inactive) |
| Cc1ccc(C)c(NC(=O)c2ccc(OC(=O)c3ccco3)cc2)c1 | 32.9% (inactive) |
| COc1ccc(C)cc1N(CC(=O)N1CCCC1)S(=O)(=O)c1ccccc1 | 8.24% (inactive) |
| CCOc1ccc(N/C=C/C(=O)c2ccccc2)cc1 | 69.8% (active) |
| CCN1C(=O)C(CC(=O)Nc2cc(C)ccc2C)SC1=Nc1ccc(S(N)(=O)=O)cc1 (stereo unspecified) | 28.8% (inactive) |
| O=C(Nc1cccc2ncccc12)c1ccc(-c2ccc(Cl)cc2Cl)o1 | -17.2% (inactive) |
| COc1cccc(COc2ccc(N(C)S(=O)(=O)c3ccccc3)cc2)c1 | 26% (inactive) |
| C/C(CC(=O)NCc1ccc(Cl)cc1)=N\NC(=O)COc1ccc(C)cc1Br | 2.05% (inactive) |
| O=C(NC1CCCCCCC1)c1cccs1 | 88.4% (active) |
| Cc1csc(=NC(=O)c2ccccc2)n1CCO | -11% (inactive) |
| O=C(Nc1cccnc1)c1noc2c1CCCCC2 | 29% (active) |
| CC(=O)Nc1ccc(S(=O)(=O)N2N=NC3C2C2CC4C3(CN(C(=O)OC(C)(C)C)S4(=O)=O)O2)cc1 (stereo unspecified) | 19.4% (inactive) |
